Test results as given in PubChem BioAssay AID624330 (Southern Research Specialized Biocontainment Screening …, 2012).
In all, about 340,000 compounds went through this assay and about 2,100 (0.62%) were called active.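 Rule for the calls: active = first-screen hits whose inhibition reached a set limit at any dose in the follow-up dose series; inconclusive = inhibition above the set first-screen limit but never retested; inactive = the rest.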 Not all results are given here. Potency and affinity values are given separately.

target: Rac GTPase-activating protein 1 (Homo sapiens) (UniProt Q9H0H5); experiment: blockers of MgcRacGAP-driven Rac1 GTP hydrolysis – biochemical, ADP Hunter fluorescence, primary and confirmatory, confirmation (AID 624330); conditions: MgcRacGAP-stimulated Rac1 GTP hydrolysis, at 30 µM, active compounds read high, GST-tagged Rac1 F28L mutant substrate;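 note: fluorescence reports GDP produced by GAP-driven GTP hydrolysis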
Sequence (Q9H0H5 whole entry, looked up): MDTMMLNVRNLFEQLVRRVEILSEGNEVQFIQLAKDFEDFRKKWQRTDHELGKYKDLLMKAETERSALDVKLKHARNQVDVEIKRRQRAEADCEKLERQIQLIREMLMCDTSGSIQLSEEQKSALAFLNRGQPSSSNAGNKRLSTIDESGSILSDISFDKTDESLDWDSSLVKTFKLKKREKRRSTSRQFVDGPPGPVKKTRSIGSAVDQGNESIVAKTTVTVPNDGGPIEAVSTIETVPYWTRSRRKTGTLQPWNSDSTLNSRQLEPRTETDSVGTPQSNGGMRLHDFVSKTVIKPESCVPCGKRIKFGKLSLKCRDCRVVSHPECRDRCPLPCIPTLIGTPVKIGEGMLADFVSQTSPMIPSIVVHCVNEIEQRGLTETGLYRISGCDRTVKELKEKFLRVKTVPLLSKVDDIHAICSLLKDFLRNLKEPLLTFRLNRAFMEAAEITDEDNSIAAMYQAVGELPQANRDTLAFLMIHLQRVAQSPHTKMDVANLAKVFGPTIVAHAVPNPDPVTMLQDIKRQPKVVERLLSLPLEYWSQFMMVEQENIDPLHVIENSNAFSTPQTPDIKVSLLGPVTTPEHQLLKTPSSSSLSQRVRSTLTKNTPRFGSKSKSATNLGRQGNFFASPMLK

inhibition, inactive:
COc1cc(C(=O)O)nc(OC)n1 0.97%
CCOC(=O)c1nn(-c2ccc(Cl)cc2)c(=O)c(C#N)c1C 5.44%
O=C(O)CNC(=O)c1ccc(Oc2c(F)c(F)c(Oc3ccc(C(=O)NCC(=O)O)cc3)c(F)c2F)cc1 -1.5%
N#CCSc1nnc2sc3ccccc3n12 5.4%
O=S(=O)(O)c1nnc2sc3ccccc3n12 7.48%
O=S(=O)(Cc1ccccc1)N1CCN(Cc2ccc3c(c2)OCO3)CC1 4.33%
Cc1cccc(NC(=O)C2C3C=CC(C4CC34)C2C(=O)O)c1 (configuration not stated) 10%
Cc1nc2ncnn2c(C)c1Cc1cccc(C(F)(F)F)c1 5.74%
CC1Cc2ccccc2N1C(=O)CNc1ccccc1N1CCCCC1 (configuration not stated) -0.46%
CCCCNC(=O)N1c2ccccc2CC1C (configuration not stated) 1.84%
Cc1cc(N2C(=O)C(O)=C(C(=O)c3cc4ccccc4o3)C2c2ccc(Cl)cc2)no1 (configuration not stated) -5.51%
O=[N+]([O-])c1ccccc1NS(=O)(=O)c1ccccc1 0.32%
Cc1ccc2[nH]ccc(=O)c2c1 10.1%
O=c1cc[nH]c2c1ccc1c(=O)cc[nH]c12 10.4%
CC1CCC2(CC1)NC(=O)N(CC(=O)N1CC(C)CC(C)C1)C2=O (configuration not stated) 3.96%
CCc1ccc2c(c1)C(c1ccc([N+](=O)[O-])cc1)=NNC(c1ccc(C)cc1)=N2 11%
Cc1ccc(/C=N/Nc2ccc(F)cc2)s1 8.64%
O=C(O)c1cc(N/N=C/c2ccncc2)ccc1Cl -1.57%
Cc1ccc(/C=N/Nc2cccc(C(=O)O)c2)s1 27.8%
CSc1ccc(/C=N/Nc2ccc(Cl)c(C(=O)O)c2)cc1 5.85%
CC1=NN(c2ccc(C(=O)OC(C)C)cc2)C(=O)/C1=C\C=C\c1ccco1 3.71%
CC1=NN(c2ccc(Cl)c(C(=O)O)c2)C(=O)C1 14.9%
CCOC(=O)c1ccc(N2N=C(C)/C(=C/C=C/c3ccco3)C2=O)cc1 3.99%
O=C1NN(c2ccc(F)cc2)C(=O)/C1=C\C=C\c1ccco1 8.7%
O=C(C1=C(O)C(=O)N(CCN2CCOCC2)C1c1cccc(Br)c1)c1cc2ccccc2o1 (configuration not stated) 4.64%
C=CCC[C@@H](Cc1ccc(F)cc1)C(=O)OC[C@@H](Cc1c[nH]c2ccccc12)NC(=O)[C@@H](CC=C)CC(=O)N[C@H](CO)Cc1ccccc1 11.1%
CCN(CC)C1CCN(C(=O)c2cc(COc3cccc4cccnc34)on2)C1 (configuration not stated) -5.07%
COC(=O)C(NC(C)=O)(Nc1ccc(C)cn1)C(F)(F)F (configuration not stated) -9.84%
O=[N+]([O-])c1ccccc1CN1CCN(Cc2ccccn2)CC1 28.6%
COc1cc(CN2CCC(C(=O)NC(C)(C)C)CC2)ccc1OCc1ccccc1 29.2%
CCOC(=O)c1cc(CC)sc1NC(=O)Cc1ccsc1 14.6%
C#Cc1ccc(CN2CCN(CCc3ccccc3)C(CCO)C2)cc1 (configuration not stated) 5.19%
Cc1c(C)c2ccc(OCC(=O)NC3CCN(Cc4ccccc4)CC3)cc2oc1=O 4.93%
C[C@@H]1CCCCO[C@H](CN(C)C(=O)Nc2ccc(F)cc2)[C@@H](C)CN([C@H](C)CO)C(=O)c2cc(NC(=O)c3ccccc3)ccc2O1 5.34%
Nc1ccc(N=Nc2ccccc2Cl)c(N)n1 10.4%
O=C(O)c1ccccc1N=Nc1ccc(O)cc1 13.8%
Oc1ccc(N=Nc2ccc3ccccc3c2)cc1 18.5%
Nc1ccc(N=Nc2ccccc2)c(N)n1 8.49%
O=C(Nc1cccc(-c2ccccc2)c1)N1CCN(C(=O)Nc2cccc(-c3ccccc3)c2)CC1 14.5%
Cc1cc(NC(=O)c2ccc(C)o2)no1 2.09%
CCOC(=O)N1CCC(N2Cc3cccc(C(=O)Nc4ccc(N(CC)CC)cc4C)c3C2=O)CC1 -10.8%
COC(=O)CNC(=O)c1nn(-c2cccc(OC)c2)c(=O)c2ccccc12 7.12%
O=c1c(CN2CCN(c3cccc(Cl)c3)CC2)coc2c(Cl)cc(Cl)cc12 1.43%
CCOC(=O)C1CCN(Cc2coc3c(Cl)cc(Cl)cc3c2=O)CC1 14.9%
CCOC(=O)c1cnc2c(cnn2C)c1NCCC(O)C(F)(F)F (configuration not stated) 12.4%
COc1ccc(CCC(=O)NC2CCCc3ccccc32)cc1OC (configuration not stated) 5.44%
COc1ccc(NC(=O)c2cc3n(n2)C(C(F)(F)F)CC(c2ccco2)N3)cc1 (configuration not stated) 14.5%
CCOc1ccc(NC(=O)c2cc3n(n2)C(C(F)(F)F)CC(c2ccco2)N3)cc1 (configuration not stated) 6.77%
CCN(C[C@H]1N[C@@](Cc2ccccc2)(C(=O)OC)[C@H]2C(=O)N(Cc3ccccc3)C(=O)[C@@H]12)C(=O)COc1ccccc1 2.94%
Cc1cc2c([nH]c3ccccc32)c(C)n1 17.6%
Cc1cc2[nH]c3ccccc3c2c(C)n1 5.1%
Cc1ccc(CNc2ccc3c(c2)OCO3)cc1 10.4%
O=C(NCc1ccncc1)C(=O)Nc1ccc2c(c1)OCO2 3.26%
Cc1cc(NCc2ccncc2)ccc1Br 22.5%
O=C(NCc1ccncc1)Nc1ccc2c(c1)OCO2 14.7%
COc1ccc(CN(C)C(=O)Cc2ccc(OC)c(S(=O)(=O)N3CCOCC3)c2)cc1 6.77%
O=C1CSC(c2cn(-c3ccccc3)nc2-c2cc3ccccc3oc2=O)N1Cc1cccnc1 (configuration not stated) -1.18%
CCN(CC)CCCN(C(=O)c1ccccc1F)c1nc(-c2ccc(OC)cc2)cs1 13.2%
c1ccc(C2=NN(c3ccccc3)CC2)cc1 10.1%
CSc1nnc(-c2nnc(SC)n2-c2ccccc2)n1-c1ccccc1 5.06%
COC(=O)C1=C(C)NC(=O)NC1c1ccc(OCC(=O)N2CCCCC2)cc1 (configuration not stated) 6.29%
CC1(C)OC(=O)C=C[C@]2(C)[C@H]3CC[C@@]4(C)[C@H](C(=O)O)OC(=O)[C@H]5O[C@]54[C@]3(C)C(=O)C[C@@H]12 10.6%
C[C@@H]1CN([C@H](C)CO)S(=O)(=O)c2ccc(C#Cc3ccccc3)cc2O[C@@H]1CN(C)C(=O)CN(C)C 10.8%
CCOc1ccc(/C=N/NC(=O)Cc2csc(Nc3cccc(C(F)(F)F)c3)n2)cc1 13.7%
Cc1ccc(/C=C/C(=O)Nc2ccc([N+](=O)[O-])cc2)o1 5.27%
Cc1ccc(/C=C/C(=O)Nc2ccncc2)o1 8.37%
O=C(O)C1C2C=CC3(CN(c4cccc(C(F)(F)F)c4)C(=O)C13)O2 (configuration not stated) 2.13%
Cc1cc(C)cc(N(CC(=O)N2CCCC2)S(C)(=O)=O)c1 0.27%
COc1ccccc1C(CNC(=O)CNC(=O)c1ccccc1Cl)N1CCCC1 (configuration not stated) 4.57%
CCOCCCNC(=O)/C(C#N)=C/c1ccc(C)o1 -11.1%
CCOCCCNC(=O)/C(C#N)=C/c1ccc(Cl)c([N+](=O)[O-])c1 2.68%
O=S(=O)(c1ccccc1)c1nc(Nc2cccc(O)c2)sc1Cl 8.03%
COc1ccccc1NC(=O)c1cc2ccccc2o1 10.9%
COc1ccc2[nH]c3c(c2c1)CNCC3 17.4%
CCN1CCCC1CNC(=O)C(=O)Nc1ccc(OC)cc1 (configuration not stated) 8.81%
O=C(CNCC1CCCCC1)Nc1ccc(OC(F)(F)F)cc1 19.5%
O=C(CN(Cc1ccco1)C(=O)CNS(=O)(=O)c1ccc(F)cc1)NCc1ccco1 7.49%
COCc1cc(/C=N\NC(=O)c2ccc(Cl)cc2)ccc1OC 7.25%
Cc1ccc(Cn2nnc3c(=O)[nH]c(C4CCCN(C(=O)Nc5ccc(F)cc5)C4)nc32)cc1 (configuration not stated) 2.33%
Cc1c2ccncc2cc2c1[nH]c1ccccc12 8.32%
COc1ccc2[nH]c(C)cc(=O)c2c1 17.3%
COc1ccc2[nH]c3c(Cl)ncnc3c2c1 2.77%
COc1ccc2[nH]c3c(=S)nc[nH]c3c2c1 16.8%
CC(C)C(=O)N(Cc1cc2ccccc2[nH]c1=O)C(C)(C)C 4.65%
Cc1ccc(S(=O)(=O)N2CCN(C(=O)COC(=O)CC(C)c3ccccc3)CC2)c(C)c1 (configuration not stated) -1.45%
COc1ccccc1NC(=S)NCC1CCCO1 (configuration not stated) 8.32%
Cc1cc(F)ccc1S(=O)(=O)N1CCCOC1CNC(=O)C(=O)NCC(C)C (configuration not stated) 3.59%
O=C(CCC(=O)c1cccs1)NCc1ccncc1 8.09%
COc1ccccc1CNS(=O)(=O)CCNCc1ccco1 7.98%
Cc1ccc(CCNc2ccccc2C)cn1 6.7%
Cc1ccc(NCCc2ccc(C)nc2)cc1 24.8%
Cc1[nH]c2ccccc2c1/C=N/n1cnnc1 11.3%
CCc1nnc(N/N=C/c2cc(C)c(C)cc2C)n1N 8.58%
Cc1[nH]c2ccccc2c1/C=N/NC(N)=S 15.4%
CCc1nnc(N/N=C/c2c(Cl)cccc2Cl)n1N 6.89%
CCc1nnc(N/N=C/c2ccccc2F)n1N -6.59%
Cc1ccc(/C=N/Nc2nncn2N)cc1 -7.75%
